Data taken from PubChem BioAssay (NCATS).
Calls of active or inactive are those of the source. How the calls were made is not given here.

Columns and labels:
[1] = Immunotoxin (HA22) sensitization/mitigation study. Vehicle arm (PBS) (AID 1159510); conditions: cancer cells viability with PBS vehicle (HA22 study); series mostly up to 46.1 µM
[2] = Immunotoxin (SS1P) sensitization/mitigation study. Vehicle arm (DMEM) (AID 1159513); conditions: cell viability with vehicle (DMEM); series mostly up to 46.1 µM
Potency means the concentration at half of the fitted maximal effect.

Row | SMILES | Potency [1] | Potency [2]
1 | Cc1cccc(C=NNc2cc(N3CCOCC3)nc(OCCc3ccccn3)n2)c1 | 4.69 µM (active) | 20.9 µM (active)
2 | C=C1C(=CC=C2CCCC3(C)[C@@H]([C@H](C)C=CC=CC(O)(CC)CC)CC[C@@H]23)C[C@@H](O)C[C@@H]1O (stereo not given in full) | 23.5 µM (active) | 20.9 µM (active)
3 | CC(C)(C)COc1ccc(-n2cc(C(=O)O)cn2)cc1C#N | 18.7 µM (active) | inactive
4 | Cc1cn(-c2cc(NC(=O)c3ccc(C)c(Nc4nccc(-c5cccnc5)n4)c3)cc(C(F)(F)F)c2)cn1 | 14.8 µM (active) | 26.4 µM (active)
5 | CN1CCC(CNc2ccc3ncc(-c4cccc(OC(F)(F)F)c4)n3n2)CC1 | 20.9 µM (active) | 16.6 µM (active)
6 | O=C(O)c1ccc2c(c1)nc(Nc1cccc(Cl)c1)c1ccncc12 | 5.26 µM (active) | 11.8 µM (active)
7 | COc1cc2nc(-c3ccc(N4CCN(C)CC4)cc3)nc(NCCN3CCOCC3)c2cc1OC | 2.35 µM (active) | 18.7 µM (active)
8 | Cn1cc(-c2ccc3nnc(C(F)(F)c4ccc5ncccc5c4)n3n2)cn1 | inactive | inactive
9 | O=S(=O)(N=Cc1c(O)ccc2ccccc12)c1cccs1 | 16.6 µM (active) | inactive
10 | CC[C@@H](C(=O)O)C1CC[C@H](C)C([C@@H](C)[C@H](O)[C@H](C)C(=O)[C@H](CC)C2O[C@]3(C=C[C@@H](O)[C@]4(CC[C@@](C)(C5CC[C@](O)(CC)[C@H](C)O5)O4)O3)[C@H](C)C[C@@H]2C)O1 (stereo not given in full) | 0.0418 µM (active) | 20.9 µM (active)
11 | S=C(NCc1ccc2c(c1)OCO2)N1CCN(c2ncnc3c2oc2ccccc23)CC1 | 18.7 µM (active) | 0.372 µM (active)
12 | O=C(O)[C@H](Cc1c[nH]c2ccccc12)N1C(=O)c2ccccc2C1=O | inactive | inactive
13 | COc1cc2c(Oc3ccc(-c4cnc(Nc5ccc(F)cc5)n(C)c4=O)cc3F)ccnc2cc1OCCCN1CCOCC1 | 18.7 µM (active) | 20.9 µM (active)
14 | CCC(=O)N1CCN(c2ccc(-n3c(=O)ccc4cnc5ccc(-c6cnc7ccccc7c6)cc5c43)cc2C(F)(F)F)CC1 | 4.18 µM (active) | 0.0209 µM (active)
15 | COc1cccc2nc(-c3cccs3)nc(NN3C(=O)C=C(C)C3=O)c12 | 0.0166 µM (active) | 5.9 µM (active)
16 | O=C(O)c1ccc2cc(-c3ccc(O)c(C45CC6CC(CC(C6)C4)C5)c3)ccc2c1 | 0.0935 µM (active) | 18.7 µM (active)
17 | CN(C)CCCN=c1c2ccccc2n(C)c2[nH]c(=O)n(C)c(=O)c12 | 7.43 µM (active) | 7.43 µM (active)
18 | CCCCCN(CCC12CC3CC(CC(C3)C1)C2)C(=O)NCCCc1ccncc1 | 11.8 µM (active) | 23.5 µM (active)
19 | O=C(C=Cc1ccc(/C=C/C(=O)Nc2ccc(C3=NCCN3)cc2)cc1)Nc1ccc(C2=NCCN2)cc1 | inactive | inactive
20 | CC(C)[C@H](CO)Nc1nc(Nc2ccc(C(=O)O)c(Cl)c2)c2ncn(C(C)C)c2n1 | inactive | inactive
21 | CCN(c1ccccc1)c1cc(NC)[n+](C)c(C)n1 | 18.7 µM (active) | 18.7 µM (active)
22 | CCCCCCCCCCCCCCCCCCOP(=O)([O-])OC1CC[N+](C)(C)CC1 | inactive | inactive

Row | SMILES | Potency [1] | Potency [2]
23 | COc1ccc(-c2ccc3c(N4CCOC[C@H]4C)nc(N4CCOC[C@H]4C)nc3n2)cc1CO | 0.469 µM (active) | 0.0105 µM (active)
24 | COC(=O)Nc1ccc(-c2nc(N3CCOCC3)c3cnn(C4CCN(C(=O)OC)CC4)c3n2)cc1 | 16.6 µM (active) | 0.187 µM (active)
25 | OC[C@H](Cc1ccccc1)Nc1nc(Oc2ccc3c(c2)CCC3)nc2c1ncn2Cc1ccc(-c2ccccc2)cc1 | 10.5 µM (active) | 13.2 µM (active)
26 | CCC(=O)N[C@H]1CC[C@H](C(=O)N(C)c2ccc(-c3nc4ccccc4o3)cc2)C1 | 7.43 µM (active) | 7.43 µM (active)
27 | CCOC(=O)[C@@H](N)CCC(=O)N[C@@H](CSCc1ccccc1)C(=O)N[C@@H](C(=O)OCC)c1ccccc1 | 23.5 µM (active) | inactive
28 | Cc1[nH]nc2ccc(-c3cncc(OC[C@@H](N)Cc4ccccc4)c3)cc12 | 1.18 µM (active) | 1.32 µM (active)
29 | CNc1nccc(-c2cccnc2Oc2cc(C(=O)Nc3cccc(C(F)(F)F)c3)ccc2C)n1 | 14.8 µM (active) | 23.5 µM (active)
30 | O=C(NCCS(=O)(=O)c1ccc(C(F)(F)F)cn1)c1ccc(Cl)cc1 | inactive | inactive
31 | O=C(NOC[C@H](O)CO)c1ccc(F)c(F)c1Nc1ccc(I)cc1F | inactive | inactive
32 | c1ccc(-c2nn3c(c2-c2ccnc4cc(OCCN5CCOCC5)ccc24)CCC3)nc1 | 26.4 µM (active) | inactive
33 | CCN(CC)CCCCNc1ncc2cc(-c3cc(OC)cc(OC)c3)c(NC(=O)NC(C)(C)C)nc2n1 | 20.9 µM (active) | 20.9 µM (active)
34 | C[C@@H](Oc1cc(-c2cnn(C3CCNCC3)c2)cnc1N)c1c(Cl)ccc(F)c1Cl | 16.6 µM (active) | 18.7 µM (active)
35 | CCOc1ccc(Nc2nc(-c3c(C)nc4ccccn34)cs2)cc1 | 0.0105 µM (active) | 0.0059 µM (active)
36 | CCN1CCN(Cc2ccc(-c3cc4c(N[C@H](C)c5ccccc5)ncnc4[nH]3)cc2)CC1 | 16.6 µM (active) | 23.5 µM (active)
37 | Cc1cnc(Nc2ccc(F)cc2Cl)nc1-c1c[nH]c(C(=O)N[C@H](CO)c2cccc(Cl)c2)c1 | 23.5 µM (active) | 20.9 µM (active)
38 | C#Cc1cccc(Nc2ncnc3cc(OC)c(OCCCCCCC(=O)NO)cc23)c1 | 0.132 µM (active) | 0.526 µM (active)
39 | CS(=O)(=O)Oc1ccc2c(NC(N)=O)c(C(=O)c3ccc(Cl)cc3Cl)oc2c1 | inactive | inactive
40 | OCCn1cc(-c2ccc3c(c2)CCC3=NO)c(-c2ccncc2)n1 | inactive | inactive
41 | CN1CC[C@@H](c2c(O)cc(O)c3c(=O)cc(-c4ccccc4Cl)oc23)[C@@H](O)C1 | 0.0166 µM (active) | 0.0469 µM (active)
42 | O=c1[nH]nc(Sc2ncc([N+](=O)[O-])s2)n1-c1ccc2c(c1)OCCO2 | 0.264 µM (active) | 20.9 µM (active)
43 | Cc1cc(Nc2cc(N3CCN(C)CC3)nc(C=Cc3ccccc3)n2)n[nH]1 | 1.32 µM (active) | 0.833 µM (active)
44 | Cc1ccc(C(N)=O)cc1Nc1nccc(-c2cn(C(C)C)c3cnccc23)n1 | 2.64 µM (active) | 7.43 µM (active)

Row | SMILES | Potency [1] | Potency [2]
45 | O=C(O)CC/C=C\CC[C@H]1[C@@H](N2CCCCC2)[C@@H](O)C[C@@H]1OCc1ccc(-c2ccccc2)cc1 | inactive | inactive
46 | O=C1[C@H](Cc2ccc(O)cc2)N2C(=O)CCN(C(=O)NCc3ccccc3)[C@H]2CN1Cc1cccc2ccccc12 | 6.62 µM (active) | 2.35 µM (active)
47 | CC(C)(C)OC(=O)Nc1ccc(-c2cc(C(=O)NCCCCCCC(=O)NO)no2)cc1 | 0.0935 µM (active) | 1.18 µM (active)
48 | COCCNCCCn1c(C(=O)CF)c(-c2ccc(C)cc2)c2c(N)ncnc21 | inactive | inactive
49 | COc1cc2ncn(-c3cc(OCc4ccccc4C(F)(F)F)c(C(N)=O)s3)c2cc1OC | 0.296 µM (active) | 0.166 µM (active)
50 | O=C(Nc1ccc(OC(F)(F)F)cc1)c1sccc1NCc1ccnc2ccccc12 | 18.7 µM (active) | 18.7 µM (active)
51 | Cc1cc(C=c2sc3nc4ccccc4n3c2=O)c(C)n1-c1ccccc1 | 18.7 µM (active) | 9.35 µM (active)
52 | CC(=O)Nc1sc2c(c1-c1nc3ccccc3s1)CNC2 | 16.6 µM (active) | 23.5 µM (active)
53 | COC(=O)c1ccc2c(C(=Nc3ccc(N(C)C(=O)CN4CCN(C)CC4)cc3)c3ccccc3)c(O)[nH]c2c1 | 0.209 µM (active) | 1.18 µM (active)
54 | CN1CCN(c2ccc3nc(-c4c(N)c5c(F)cccc5[nH]c4=O)[nH]c3c2)CC1 | 1.66 µM (active) | 18.7 µM (active)
55 | Cc1c(C(=O)Nc2ccc(N3C[C@@H](C)O[C@@H](C)C3)nc2)cccc1-c1ccc(OC(F)(F)F)cc1 | 20.9 µM (active) | 23.5 µM (active)
56 | c1ccc2c(-c3cnn4cc(-c5ccc(N6CCNCC6)cc5)cnc34)ccnc2c1 | 14.8 µM (active) | 18.7 µM (active)
57 | C=C1C(=CC=C2CCC[C@]3(C)[C@@H]([C@H](C)C=C[C@H](C)C(C)C)CC[C@@H]23)C[C@@H](O)C[C@@H]1O | 20.9 µM (active) | inactive
58 | CNC(=O)c1cc(Oc2ccc(NC(=O)Nc3ccc(Cl)c(C(F)(F)F)c3)c(F)c2)ccn1 | 20.9 µM (active) | 26.4 µM (active)
59 | CC(C)C[C@@H](C(=O)N[C@H](C(=O)OC1CCCC1)c1ccccc1)[C@H](O)C(=O)NO | 23.5 µM (active) | 16.6 µM (active)
60 | CN([C@@H](Cc1ccc(OS(=O)(=O)c2cccc3cnccc23)cc1)C(=O)N1CCN(c2ccccc2)CC1)S(=O)(=O)c1cccc2cnccc12 | inactive | inactive
61 | CC(=O)N(C)C1(c2ccccc2)CCN(CCC[C@]2(c3ccc(Cl)c(Cl)c3)CCCN(C(=O)c3ccccc3)C2)CC1 | 13.2 µM (active) | 18.7 µM (active)
62 | CCN(CC)CCn1c(=O)c(Cc2ccc(OC)cc2)nc2ccccc21 | inactive | inactive
63 | CCOC(=O)C1=C[C@@]2(CC)CCCN3CCc4c(n1c1ccccc41)[C@H]32 | inactive | inactive
64 | C=CC(=O)Nc1cc2c(Nc3ccc(F)c(Cl)c3)ncnc2cc1C#CC(C)(C)N1CCN(C)CC1 | 0.833 µM (active) | 16.6 µM (active)
65 | COc1cc2ncnc(Nc3ccc(F)c(Cl)c3)c2cc1NC(=O)C=CCN1CCCCC1 | 9.35 µM (active) | 18.7 µM (active)
